Experimental data published in PubChem BioAssay (NCI).
About 83,000 compounds went through this panel and 20% of them were active in at least one assay; those are over-represented in the sample as a whole.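 How to read the values: 0–100, growth inhibition (40 = 60% inhibited); 0, no net growth; -100 to 0, cell death (-40 = 40% of starting cells died; -100 = all dead).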 Values without a mark were called inactive. The source made the active and inactive calls. Rule for the calls: active = growth percent below 10; inactive = the rest.

Experiments:
Experiment in all cases: NCI-60 one-dose screen, 48 h (100 = growth as untreated, 0 = no growth, -100 = all killed)
Details in all cases: 10 µM unless noted
HCT-15 colon = system: HCT-15 colon
HT29 colon = system: HT29 colon
SNB-75 CNS = system: SNB-75 CNS
SNB-19 CNS = system: SNB-19 CNS
U251 CNS = system: U251 CNS
PC-3 prostate = system: PC-3 prostate
SK-MEL-5 melanoma = system: SK-MEL-5 melanoma
UACC-62 melanoma = system: UACC-62 melanoma
LOX IMVI melanoma = system: LOX IMVI melanoma
SK-MEL-28 melanoma = system: SK-MEL-28 melanoma
SN12C renal = system: SN12C renal
UO-31 renal = system: UO-31 renal
TK-10 renal = system: TK-10 renal
ACHN renal = system: ACHN renal
CAKI-1 renal = system: CAKI-1 renal
A498 renal = system: A498 renal
CCRF-CEM leukemia = system: CCRF-CEM leukemia
MOLT-4 leukemia = system: MOLT-4 leukemia
SK-MEL-2 melanoma = system: SK-MEL-2 melanoma

SMILES	growth (HCT-15 colon)	growth (HT29 colon)	growth (SNB-75 CNS)	growth (SNB-19 CNS)	growth (U251 CNS)	growth (PC-3 prostate)	growth (SK-MEL-5 melanoma)	growth (UACC-62 melanoma)	growth (LOX IMVI melanoma)	growth (SK-MEL-28 melanoma)	growth (SN12C renal)	growth (UO-31 renal)	growth (TK-10 renal)	growth (ACHN renal)	growth (CAKI-1 renal)	growth (A498 renal)	growth (CCRF-CEM leukemia)	growth (MOLT-4 leukemia)	growth (SK-MEL-2 melanoma)
O=C(NC(Cc1cn(Cc2ccccc2)cn1)C(=O)O)OCC1c2ccccc2-c2ccccc21 (stereo unspecified)	104%	98.1%	92.3%	109%	101%	100%	103%	112%	97.8%	104%	108%	85.1%	105%	104%	103%	102%	111%	83.6%	
Oc1cc(/C=C/c2nc(N3CCOCC3)c3cc(Cl)c(Cl)cc3n2)cc(O)c1O	98.9%	120%	91.5%	102%	102%	101%	90%	98.8%	106%	109%	104%	95.2%	95.8%	99.9%		92.5%	109%		102%
O=C1C=C(C(O)c2ccc(O)cc2)C(=O)c2ccccc21 (stereo unspecified)	94.9%	115%	102%	110%	95.1%	99.5%	96.5%	101%	83.7%	120%	107%	69.2%	103%	92.7%		104%		84.8%	109%
Cc1nn2c(-c3nc4cc(Cl)c(Cl)cc4[nH]3)c(-c3ccc(F)cc3)nc2s1	76.8%	20%	-43.7% (active)	25.7%	10.6%	24.6%	31.9%	15.9%	19.5%	22.9%	34%	-67.1% (active)	-33.1% (active)	9.13% (active)	13%	29.8%	66.5%	76.3%	57.9%
CCCC(=O)N1CCCCC1CC (stereo unspecified)	99.4%	106%	92%	112%	91.8%	92.5%	117%	111%	105%	112%	105%	108%	113%	97.1%		90.8%	95.3%	113%	109%
C[N+](C)(CCCCCC[N+](C)(C)C1c2ccccc2-c2ccccc21)C1c2ccccc2-c2ccccc21	105%	110%	95%	105%	96.4%	98.2%	111%	108%	104%	111%	108%	89%	112%	106%			106%	90.1%	95.8%
NC(Cc1ccc(O)cc1)C(=O)N/N=C/c1ccccc1O (stereo unspecified)	96.8%	101%	92.7%	110%	96.9%	89.3%	103%	113%	92.6%	106%	114%	74.6%	98%	116%	107%	103%	81.2%	75.6%	
CC(C)=CCC/C(C)=C/CC/C(C)=C/CSC[C@H](NC(=O)CCCCCN1CCN(C)CC1)C(=O)NC1CCCCCC1	0.0874% (active)	-48.3% (active)	73.8%	81%	33.2%	51.9%	79.9%	3.45% (active)	25.3%	-56% (active)	87.4%	56%	94.2%	66%		77.3%	19.9%	38.4%	88.2%
COc1ccc(C(=O)c2cc(OC)c(OC)c(OC)c2)cc1/C=C/C(=O)c1cc(OC)c(OC)c(OC)c1	64.7%	82.7%	65.4%	92.7%	86.4%	86.5%	86.6%	70.6%	79%	91.3%	96.2%	66.2%	140%	89.3%		96.2%	60.5%	88.3%	116%
Nc1nc(N)c2nc3c(nc2n1)CCCCCCCCCC3	33.6%	35.6%	79.2%	50.8%	34.9%	39.2%	35%	43.9%	30.8%	90.4%	43.2%	48.7%	80.3%	39.4%		93.6%	3.44% (active)	45.3%	77.5%
COc1cc2[nH]c(C(=O)c3cc(OC)c(OC)c(OC)c3)c(N)c2cc1C#CCO	19.6%	1.02% (active)	8.88% (active)	26.3%	22.8%	10.6%	-0.319% (active)	31.2%	39.4%	14.3%	45.1%	31.5%	66.2%	23%		-16.8% (active)	11.5%	29.6%	29.6%
OCC12CCCC(CO)(COC1)C2O (stereo unspecified)	106%	105%	96.4%	116%	99.2%	99.7%	99.8%	107%	98.6%	107%	101%	91.1%	113%	103%		97.9%	-57.2% (active)	126%	117%
COc1ccc(C(=O)/C=C/c2cc(-c3cc(OC)c(OC)c(OC)c3)n[nH]2)cc1OC	-16.4% (active)	-71% (active)	33.2%	35.2%	-85.5% (active)	20.3%	12.3%	34.1%	-96.3% (active)	-60.6% (active)	5.5% (active)	-84.8% (active)		-86.2% (active)	-67% (active)	4.21% (active)	-18.6% (active)	-1.18% (active)	22.6%
[B-][N+](CC)(CC)c1ccccc1	100%	107%	84.1%	105%	99%	99.4%	104%	111%	109%	99.7%	108%	83.8%	110%	95.1%		108%	-12.5% (active)		113%
CC(C)=CCC/C(C)=C/CC/C(C)=C/CC/C(C)=C/CSC[C@H](NC(=O)CCCCCN1CCN(C)CC1)C(=O)NC1CCCCC1	24%	-39% (active)	81.5%	85.6%	55.2%	64.4%	97.9%	87.6%	68.5%	5.53% (active)	97.7%	67.3%	111%	83.4%		92.9%	17.4%	45.2%	97.6%
Cc1[c-]onc1C.Cc1[c-]onc1C.[Ag].[Ag].[NH-]S(=O)(=O)c1ccc(N=Nc2cc(N=Nc3ccc(S([NH-])(=O)=O)cc3)c3c(NC(=O)C(Cl)Cl)cccc3c2OC(=O)C(Cl)Cl)cc1	84.1%	78.3%	44.8%	86.6%	82.7%	47.1%	24.2%	85.9%	81.4%	86.4%	94.1%	71.4%	133%	58%	68.5%	98.6%	11%	81.8%	
NC(=O)[C@@H]1CC2CCC1C2 (stereo partly specified)	98.2%	117%	85.1%	111%	96.3%	91%	109%	110%	106%	109%	114%	99.7%	120%	102%		87.9%	37.4%	102%	119%
OCCNc1nc(Nc2ccc(Cl)c(Cl)c2)nc2ccccc12	26.2%	9.9% (active)	61.1%	55.5%	34.2%	18.8%	34%	57.1%	34.1%	73.6%	37.2%	47.6%	50%	59.7%		47%	15.7%	6.93% (active)	64.1%
